# Measurements published in PubChem BioAssay AID1508600 (Functional Genomics Laboratory (NCATS/FGL), 2020).
# The campaign covered roughly 53,000 sequences. About 3,700 (7%) were called active. The sample as a whole holds a higher share of actives than the screen did. A number with no mark means an inactive call.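 The calls were made as follows: active = gene knockdowns whose robust z-score for IL-1 alpha signal is at least 2 or at most -2, so actives lie on both sides; inactive = the rest.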
# Test: Components of the Cytosolic LPS Sensing Pathway: Gene Identification via Genome-wide siRNA Screen;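 also: robust z of the log signal after scaling to non-targeting control siRNA wells of the plate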
# Conditions: RAW264.7 macrophages, IL-1a HTRF, actives lie on both sides, screened at 100 nM (by protocol), cells primed 5 h with Pam3CSK4 first
# Procedure, shortened: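 Read-out: IL-1a HTRF on supernatant, divided by plate negative-control median ×100, log-transformed and converted to robust z-score. Cells were RAW264.7 given 100 nM siRNA, Pam3CSK4-primed 5 hours, then LipidA-transfected 24 hour.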
row,Sequence,z-score
1,GGGUUUUAGAAUGAAAUACTT against Emc6,2.35 (active)
2,GGUUUUAAGUUCUAGGGAATT against Olfr1288,-0.599
3,GCAAGACGGUGAUUGUAACTT against Pck2,-0.243
4,GGGCUGUUAUUUCAAGAAATT against Galnt13,-0.173
5,GGUUUAAGGUAGUUCAUGATT against Faf1,-0.0439
6,GGCACUACCACAAGUAUAGTT against 1700073E17Rik,0.0893
7,GGAUUAUCAUGGUUUGAUCTT against Elp4,0.938
8,GGUAAGUUAAAUGAUGACATT against Ccdc148,-0.896
9,GGUAAAUAGCUGUCUUGGCTT against Cerk,-0.622
10,UUGAUUUGGUAGCCUGCUCTT against Olfr1303,0.962
11,GGAACAGUGCUUGUAUCAGTT against Clasrp,0.675
12,GGCAGUUAACACUUAAUGATT against Foxp2,0.609
13,CCUUUUAGGGAAAUUUGCATT against Mcm9,0.651
14,GGAGAGAAUGGACCAUCUCTT against Rnase10,-1.16
15,GCCCAUGUUUUUUUUUCUGTT against Olfr648,0.776
16,GCCUCAGUUUGAAAUUGUUTT against Tbrg1,-0.695
17,GGCCAUUAACAGCAGUCUGTT against Kifc5b,-1.71
18,GCCUAUCUUGUCACCACUGTT against Tagln2,-0.276
19,CGACCAGUCACAAUGGUUATT against Edil3,1.43
20,GGCGAUUAAACUAUACAUUTT against Rrm2,0.0358
21,GGUUUGAGUGGAAAAUUCATT against Csn1s2b,0.904
22,ACCUCAAGACAGUGCAAAUTT against H2bc4,-1.41

row,Sequence,z-score
1,GGCAGUCACUGGCUAAAUGTT against Ugt2a1,2.13 (active)
2,CGAAGGACCAGGGAAUCUGTT against Tsg-5,-0.793
3,GGUCGUGUUCGAGCAAACCTT against Tpi1,-0.725
4,GGCUAUCCAGAGAUACGUGTT against Snrnp25,-0.571
5,CCCGAGACCAUUAAUGAUUTT against Snx3,-0.306
6,CCUGUAACCUUGCUUAAUGTT against Hoxc6,0.0208
7,GGGUGAGCAGUACAUUCAATT against Plekhg6,2.73 (active)
8,GGAUGUACACAGAAGGCCATT against Sucnr1,3.47 (active)
9,GGAACAAUUGAUAAGACGATT against Guf1,0.237
10,CCUUGUAUGGAGAUAUUCCTT against Aph1b,-0.573
11,CCAGAGCUUAUUGAGAUGCTT against Myh4,-0.475
12,GCAUGUUGUCGACACAUGCTT against Bcl6,2.39 (active)
13,CCUCAAUUGGAUAAAGAAGTT against Gzma,1.7
14,CCUGUAUACUAUCACUUGUTT against Casp8,0.103
15,GGUGUGUUUUCAUGUUUUUTT against Rel,0.388
16,GGUACAAUGGCACUGUCACTT against Chrna5,-1.29
17,GGGCAAUGUGUUUAUGUAUTT against Tmem30a,-0.264
18,GGUUAAGUCCCUAGGACAUTT against Blzf1,0.998
19,GGCUGCAUUACCCAGCUUATT against Olfr853,0.719
20,GGUGGACAGGAGAAAGGAATT against Npy6r,-0.578
21,GCCAGCGUACUCUUUUUAUTT against Ocln,-0.694
22,CCAGCAAAUAUCCUAGUAATT against Cdk19,0.111

row,Sequence,z-score
1,GGGUAAGCCAAGAAGAAGUTT against Rgs4,-1.01
2,CGUGGACUUUAAGGAGCUGTT against Gdf7,-0.299
3,GCCAAUCUGGUGAUACUUCTT against Vmn1r71,-1.64
4,GGCGUGAACCAAACAGACUTT against Calcrl,-0.604
5,GGCUGUGGAUUUCUCUCUGTT against Kng1,-0.334
6,GCGAAUCUUGCUUCUGACCTT against H4c8,-2.13 (active)
7,GGUGAAUGUAUAAGUUAUGTT against Icam1,1
8,GGGUCUCUUGUGGUACAUCTT against Cln3,3.41 (active)
9,GCCAGUUAUGAGCAACACCTT against Slc46a1,-2.14 (active)
10,GCUACGGACCAUGUUCAAGTT against Nxpe4,2.93 (active)
11,GGCACUGUUCGGCAAGAAGTT against Trappc5,-2.1 (active)
12,GGCAUUGAGAAGUUUGAAGTT against Fmo9,-1.07
13,CCAGCUGUGUAACACUACCTT against Gfi1,1.08
14,CCACAUGUUUGUCUCAAAATT against Gskip,1.28
15,GGUAUCCUCUCUUGUCUUGTT against Clec9a,-0.0393
16,GGCUGUCACUUUAUAGGCATT against Wrnip1,-0.862
17,GGGUGUCUUACACCUUACATT against Sertad2,-1.48
18,GGCUAUGCAAGUGGAGAGCTT against Nfat5,-0.311
19,GGAGACCAAAAAGAAAUAATT against Cmas,0.622
20,GGGCAAGGUGUAUUGUCAATT against D830050J10Rik,-0.00921
21,GGACACCUGAUUUUCUUCUTT against Slc41a3,-0.364
22,GGAGACUUGCUAAAUGCCCTT against Fkbp7,-0.0461

row,Sequence,z-score
1,GGAGGAAAAUGUCCUUGUUTT against Pth,0.25
2,GGAGAGCUAGCCUUAAUAATT against Bspry,4.21 (active)
3,GCUCAUCGGAGAGUUCUAUTT against Ube2h,0.594
4,GCUACGUUUUUUACCUCCATT against Bak1,0.0106
5,GGAUAUUGGUGGCACUUUATT against Med6,-0.315
6,CCGUCGUACACAAUCUUACTT against Fgfr4,-0.512
7,CCCAUUCUGUAUAUAGUGCTT against Adam6a,-0.0363
8,CCCAGAAUUGAACUAAAAATT against Mrpl32,-0.488
9,GGCUUUAGUUGUCUUUUAUTT against Cxcr1,0.609
10,CGCAAAAACUGGUGUAACCTT against Arhgef1,-0.958
11,GGCUAUUUAUAAGUCCAGUTT against Uso1,-0.307
12,GGCUGUGGAUCUUCUCUGUTT against Cnksr3,-1.05
13,GCCCAGUACUCCGCUUACATT against Bhlhe23,-2.03 (active)
14,GGAGAAGUGGUAGAAACUGTT against Brd8,-1.3
15,GGCUCGGUAUCGUUUUUCATT against Arl3,0.841
16,GGAUAUGUGUUCAUCCUGUTT against Lrrc18,0.0347
17,GGUGAAGUUGAAUGGAAGUTT against Crebzf,-0.9
18,GGAAGUGCUGAAGGUGUACTT against Spire2,2.38 (active)
19,GUAUGUUUGGGCUUAGCCUTT against Olfr1348,-1.21
20,GCCUGGUUUCUCCCUCAAATT against Pkmyt1,-0.567
21,GCCUUUUAGCUGUUCAGGATT against Nlrc5,1.83
22,GGUUCCUCACAAGCAUUCUTT against Olfr818,0.276

row,Sequence,z-score
1,GCCGUCUCUGUGUCACAAATT against Sirt1,-2.19 (active)
2,GGCAAACUGUCUCUUCAGATT against Pim1,-0.131
3,GGGCAGGGAUGUUUAGAUCTT against Homer2,0.499
4,CCGUUUAUUUAUCAGCUGGTT against Spsb4,-1.18
5,GCGGAUCUGCUUUUUGCACTT against Ttc14,-0.105
6,CCUAAAAUACUUUACCGGGTT against Bckdhb,-0.025
7,GGCGAGCUGGACAGAUUUGTT against Nudt6,3.33 (active)
8,CGAAGGCUUUUGAAUUCAATT against Pcdh17,0.41
9,GGUGUAUUUUUUCACUGUUTT against Olfr339,-1.52
10,GGACUGAAAUGUCUUAGACTT against Selenow,-1.21
11,GGCUGCUGAAGCAAAUAAGTT against Ankrd17,3.38 (active)
12,CCCUGAACCCUAACAUCACTT against Tcirg1,0.593
13,GGAAAAAGAUGUCCUAUCUTT against Rufy2,-1.08
14,GGGAUGCAUCAAAAUACAATT against Pdk3,4.82 (active)
15,GCUGCUCAAGUUGUGGUGATT against Sord,1.56
16,GGGAGGUUACUAUGGAGACTT against Mia,1.68
17,GGUACAAAAUGGCUUGUUGTT against Tmem215,2.53 (active)
18,GGAGGAAAGAAAAGAUCCATT against Tie1,-0.102
19,GGGUGACCUAAUCCAGUGUTT against Neurog3,2.5 (active)
20,GCUUGAUGGUAAAAAGGUUTT against Atl1,-1.18
